In PubChem BioAssay (EPA / NIEHS):
Inconclusive results are not listed. Activity calls are given as the source filed them. The calls were made as follows, unless noted: active = hit-call score of the fitted dose curve at least 0.9, where 1 is the maximum; inconclusive = response in the unintended direction; inactive = score below 0.9.

Legend:
[1] = IUF_NPC2a_radial_glia_migration_72hr: Leibniz Research Institute for Environmental Medicine (IUF) 72-hour Neural Progenitor Cell Migration Assay for Radial Glia Migration (NPC2a) (AID 2284299; active = hit-call score of the fitted dose curve at least 0.9, where 1 is the maximum; inactive = score below 0.9)
Outline: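 Primary hNPC spheres, fetal brain GW 16-19, on PDL/laminin; DMEM/F12 3:1 + 1% N2. Compound dosed day 0, 7 conc. + SC, half-medium refresh day 3. 72 h brightfield, migration distance core-to-front (um), 4 directions averaged.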

[2] = IUF_NPC2b_neuronal_migration_120hr: Leibniz Research Institute for Environmental Medicine (IUF) 120-hour Neural Progenitor Cell Migration Assay for Neuron Migration (NPC2b) (AID 2284300; active = hit-call score of the fitted dose curve at least 0.9, where 1 is the maximum; inactive = score below 0.9)
Outline: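 TUBB3-positive neurons are imaged after 120 h of differentiation, and their mean distance from the sphere edge is normalised to radial glia migration. Single 0.3 mm fetal hNPC spheres on poly-D-lysine/laminin received 7 compound concentrations, ≤0.1% DMSO, refreshed at day 3.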

[3] = IUF_NPC3_neuronal_differentiation_120hr: Leibniz Research Institute for Environmental Medicine (IUF) 120-hour Neuronal Differentiation Assay (NPC3) (AID 2284301; active = hit-call score of the fitted dose curve at least 0.9, where 1 is the maximum; inactive = score below 0.9)
Outline: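 Primary human fetal neural progenitor spheres (GW 16-19, 0.3 mm) plated on poly-D-lysine/laminin in N2 medium, exposed from day 0 for 120 h with half-medium refresh at day 3. TUBB3+ cells as percent of Hoechst nuclei in migration area; DMSO baseline.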

[4] = IUF_NPC4_neurite_area_120hr: Leibniz Research Institute for Environmental Medicine (IUF) 120-hour Neuronal Morphology Assay for Neurite Area (NPC4) (AID 2284305)
Outline: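 Human fetal cortex-derived neural progenitor spheres (0.3 mm, GW 16-19) plated on poly-D-lysine/laminin in N2 differentiation medium and exposed from day 0 for 120 h across 7 concentrations plus solvent control. Neurite area is mean pixel area per TUBB3-positive neuron via skeletonization, analysed relative to DMSO.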

[5] = IUF_NPC2-5_cytotoxicity_72hr: Cytotoxicity Assessment at 72 hours in the Leibniz Research Institute for Environmental Medicine (IUF) Neural Progenitor Cell Migration and Differentiation Assay for Cytotoxicity (NPC2-5) (AID 2284306);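 also: LDH release into supernatant measured by resorufin fluorescence marking membrane damage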
Outline: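 Human fetal (GW 16-19) neural progenitor spheres, 0.3 mm, plated on poly-D-lysine/laminin in N2 differentiation medium and exposed from day 0 to 7 concentrations plus solvent control (DMSO ≤0.1%). LDH-dependent resazurin-to-resorufin fluorescence in supernatant at 72 h.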

[6] = IUF_NPC2-5_cytotoxicity_120hr: Cytotoxicity Assessment at 120 hours in the Leibniz Research Institute for Environmental Medicine (IUF) Neural Progenitor Cell Migration and Differentiation Assay (NPC2-5) (AID 2284307)
Outline: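 Membrane-integrity loss measured as LDH activity in medium supernatant via resazurin-to-resorufin fluorescence after 120 h exposure. hNPC spheres from GW 16-19 fetal cortex differentiated on poly-D-lysine/laminin, 37C, medium half-refreshed day 3; seven concentrations, DMSO max 0.1%.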

[7] = IUF_NPC2-5_cell_number_120hr: Cell Number Assessment at 120 hours in the Leibniz Research Institute for Environmental Medicine (IUF) Neural Progenitor Cell Migration and Differentiation Assay (NPC2-5) (AID 2284308; active = hit-call score of the fitted dose curve at least 0.9, where 1 is the maximum; inactive = score below 0.9;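 also: count of Hoechst-stained nuclei in migration zone around plated human neural progenitor spheres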)
Outline: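 Counting of all Hoechst-stained nuclei in the migration area at 120 h, versus DMSO control. Primary hNPC spheres differentiated on poly-D-lysine/laminin in N2 medium at 37C, dosed from day 0 (7 concentrations, DMSO ≤0.1%), half-refed day 3.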

[8] = IUF_NPC2-5_viability_120hr: Viability Assessment at 120 hours in the Leibniz Research Institute for Environmental Medicine (IUF) Neural Progenitor Cell Migration and Differentiation Assay (NPC2-5) (AID 2284312; active = hit-call score of the fitted dose curve at least 0.9, where 1 is the maximum; inactive = score below 0.9)
Outline: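 Human fetal (GW 16-19) neural progenitor spheres of 0.3 mm were plated on poly-D-lysine/laminin in N2 differentiation medium and exposed from day 0 for 120 h, with half-medium refresh at day 3. Viability was read as alamar blue resazurin-to-resorufin fluorescence against DMSO.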

[9] = IUF_NPC1_cytotoxicity_72hr: Cytotoxicity Assessment at 72 hours in the Leibniz Research Institute for Environmental Medicine (IUF) Neural Progenitor Cell Proliferation Assay (NPC1) (AID 2284332);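 also: rising LDH signal means more cytotoxicity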
Outline: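 Spheres of primary human neural progenitors are plated one per well on day 0 in growth-factor medium and dosed at once. After three days at 37C, supernatant LDH is measured fluorimetrically via resazurin reduction.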

[10] = system: SERPINA7 (gene 6906); experiment: CCTE_GLTED_hTBG: CCTE's human Thyroxine-binding Globulin (TBG) Inhibition Assay, Great Lakes Toxicology and Ecology Division (GLTED) Lab (AID 2284343);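 also: active chemicals lower fluorescence versus DMSO baseline by displacing probe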
Outline: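 hTBG + test chem, 2 h; ANSA probe displacement; fluorescence readout ex380/em475; DMSO = neg ctrl/baseline; cell-free.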

[11] = system: TTR (gene 7276); experiment: CCTE_GLTED_hTTR_0.125uM: CCTE's human Transthyretin (hTTR) Inhibition Assay, with 0.125uM TTR, Great Lakes Toxicology and Ecology Division (GLTED) Lab (AID 2284431; active = hit-call score of the fitted dose curve at least 0.9, where 1 is the maximum; inactive = score below 0.9;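 also: hits lower the fluorescence signal relative to DMSO baseline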)
Outline: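 TTR at 0.125uM incubated 2 h with test chemical; displacement of bound ANSA read by fluorescence (ex 380, em 475). Activity is signal loss versus DMSO baseline.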

[12] = target: human Caspase 5 (CASP5), CASP5 (gene 838) (UniProt P51878); experiment: NVS_ENZ_hCASP5: NovaScreen (NVS) Enzymatic Assay for human Caspase 5 (CASP5) (AID 2283137)
Chain of human Caspase 5 (CASP5), CASP5 (gene 838) (P51878 whole entry, looked up): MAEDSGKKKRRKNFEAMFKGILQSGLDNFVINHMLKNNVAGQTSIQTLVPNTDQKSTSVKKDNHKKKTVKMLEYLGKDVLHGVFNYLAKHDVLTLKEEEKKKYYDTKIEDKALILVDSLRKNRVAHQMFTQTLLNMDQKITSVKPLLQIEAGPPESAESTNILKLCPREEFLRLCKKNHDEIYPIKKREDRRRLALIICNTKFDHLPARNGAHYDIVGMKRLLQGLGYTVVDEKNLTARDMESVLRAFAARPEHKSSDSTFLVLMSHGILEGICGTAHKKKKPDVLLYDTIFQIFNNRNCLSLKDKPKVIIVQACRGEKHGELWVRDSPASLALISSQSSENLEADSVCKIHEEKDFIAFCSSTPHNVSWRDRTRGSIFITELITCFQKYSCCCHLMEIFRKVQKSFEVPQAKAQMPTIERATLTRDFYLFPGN
Outline: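 E. coli-derived enzyme, cell-free, 2 h incubation, fluorescence intensity. 25 uM duplicate single-point; hits → concentration series to 50 uM. DMSO baseline, positive/negative controls on every plate.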

[13] = system: guinea pig Dopamine Transporter (DAT), gene 100714898; experiment: NVS_TR_gDAT: NovaScreen (NVS) Transporter Assay for guinea pig Dopamine Transporter (DAT) (AID 2283369);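 also: active compounds lower bound radioligand signal relative to DMSO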
Outline: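 Radioligand displacement on membranes from guinea pig striatum, 2 h exposure, bound label counted by filtration and scintillation. Tested at 25 uM in duplicate, then actives in concentration series to 50 uM; DMSO as negative control.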

[14] = target: PGR (gene 5241) (UniProt P06401); experiment: TOX21_PR_BLA_Followup_Antagonist_ratio: Tox21 HEK293 Progesterone Receptor (PR) Antagonism Beta-lactamase Follow-Up Assay, Ratio (AID 2283934)
Chain of PGR (gene 5241) (P06401 whole entry, looked up): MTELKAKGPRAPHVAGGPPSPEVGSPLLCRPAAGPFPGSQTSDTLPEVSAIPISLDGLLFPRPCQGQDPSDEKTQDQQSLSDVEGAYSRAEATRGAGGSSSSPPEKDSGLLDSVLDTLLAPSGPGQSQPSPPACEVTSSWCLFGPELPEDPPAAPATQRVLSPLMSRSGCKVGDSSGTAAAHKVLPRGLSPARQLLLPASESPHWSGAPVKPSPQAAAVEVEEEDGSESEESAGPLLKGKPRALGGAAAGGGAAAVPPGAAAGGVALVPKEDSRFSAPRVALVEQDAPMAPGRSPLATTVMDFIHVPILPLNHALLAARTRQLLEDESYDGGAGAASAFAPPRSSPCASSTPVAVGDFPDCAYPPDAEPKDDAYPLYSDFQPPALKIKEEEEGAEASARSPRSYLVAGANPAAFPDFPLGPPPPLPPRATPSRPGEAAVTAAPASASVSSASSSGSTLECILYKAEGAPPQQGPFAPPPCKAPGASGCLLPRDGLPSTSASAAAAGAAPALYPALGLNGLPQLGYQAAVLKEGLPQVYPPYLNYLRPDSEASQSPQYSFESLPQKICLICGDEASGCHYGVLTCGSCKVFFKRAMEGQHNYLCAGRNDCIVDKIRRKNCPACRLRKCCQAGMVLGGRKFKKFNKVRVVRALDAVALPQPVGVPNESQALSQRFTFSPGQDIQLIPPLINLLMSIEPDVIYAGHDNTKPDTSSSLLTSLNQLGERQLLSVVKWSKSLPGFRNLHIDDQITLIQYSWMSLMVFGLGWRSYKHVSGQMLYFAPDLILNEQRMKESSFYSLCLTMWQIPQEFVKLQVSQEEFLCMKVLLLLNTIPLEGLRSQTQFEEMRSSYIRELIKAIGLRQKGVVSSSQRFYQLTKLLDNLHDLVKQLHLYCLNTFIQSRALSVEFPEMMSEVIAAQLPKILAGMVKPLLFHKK
Outline: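 HEK293T PR-UAS-bla, 2% CS-FBS; 6 hr plating, then cpd + R5020 (1 nM final), 16 hr 37C/5% CO2. B/G FRET substrate 2 h RT. Ratio ch2/ch1 vs DMSO; CellTiter-Glo viability multiplexed, autofluorescence checked.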

[15] = target: PGR (gene 5241) (UniProt P06401); experiment: TOX21_PR_LUC_Followup_Antagonist: Tox21 HEK293 Progesterone Receptor (PR) Antagonism Luciferase Follow-Up Assay (AID 2283938);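 also: curve fitted upward as signal gain over DMSO baseline despite antagonist label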
Outline: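 Luminescence from ONE-Glo was measured 30 min after reagent addition, following 16 h exposure of HEK293-PR-A-luc cells (3,000/well, plated 5 h earlier) to DMSO-dissolved compounds at 37C; DMSO served as baseline.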

[16] = target: Bile acid receptor (Homo sapiens) (UniProt Q96RI1); experiment: ATG_FXR_TRANS: Attagene TRANS-FACTORIAL HepG2 Assay for Farnesoid X Receptor (FXR) (AID 2282979); details: HepG2 Attagene TRANS FXR-GAL4 reporter transcription;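 also: hits raise reporter mRNA above DMSO so AC50 marks FXR activation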
Chain of Bile acid receptor (Homo sapiens) (Q96RI1 whole entry, looked up, the tested form may be a part): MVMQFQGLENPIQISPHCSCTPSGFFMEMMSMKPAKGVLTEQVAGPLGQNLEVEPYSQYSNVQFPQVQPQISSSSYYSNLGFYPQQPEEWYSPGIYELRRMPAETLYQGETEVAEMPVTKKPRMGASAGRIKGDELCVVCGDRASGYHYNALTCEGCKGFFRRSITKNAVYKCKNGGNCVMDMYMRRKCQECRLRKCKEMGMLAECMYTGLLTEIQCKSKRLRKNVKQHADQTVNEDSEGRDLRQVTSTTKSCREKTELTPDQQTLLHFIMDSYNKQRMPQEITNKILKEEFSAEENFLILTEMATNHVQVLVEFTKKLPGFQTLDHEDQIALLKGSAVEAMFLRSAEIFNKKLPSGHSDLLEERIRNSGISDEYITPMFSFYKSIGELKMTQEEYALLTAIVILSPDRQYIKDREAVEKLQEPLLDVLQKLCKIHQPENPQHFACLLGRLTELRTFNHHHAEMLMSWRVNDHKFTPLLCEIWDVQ
Outline: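 Reporter transcripts from transfected HepG2 cells were measured 24 h after dosing, using RT-PCR with capillary electrophoresis of 6-FAM-labelled fragments. The read-out reflects activity of exogenous FXR-Gal4 chimera on GAL4-UAS units, with induction relative to DMSO.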

[17] = target: human Norepinephrine Transporter (NET), SLC6A2 (gene 6530) (UniProt P23975); experiment: NVS_TR_hNET: NovaScreen (NVS) Transporter Assay for human Norepinephrine Transporter (NET) (AID 2283377);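 also: cell-free membrane protein extracted from CHO cells expressing human NET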
Chain of human Norepinephrine Transporter (NET), SLC6A2 (gene 6530) (P23975 whole entry, looked up): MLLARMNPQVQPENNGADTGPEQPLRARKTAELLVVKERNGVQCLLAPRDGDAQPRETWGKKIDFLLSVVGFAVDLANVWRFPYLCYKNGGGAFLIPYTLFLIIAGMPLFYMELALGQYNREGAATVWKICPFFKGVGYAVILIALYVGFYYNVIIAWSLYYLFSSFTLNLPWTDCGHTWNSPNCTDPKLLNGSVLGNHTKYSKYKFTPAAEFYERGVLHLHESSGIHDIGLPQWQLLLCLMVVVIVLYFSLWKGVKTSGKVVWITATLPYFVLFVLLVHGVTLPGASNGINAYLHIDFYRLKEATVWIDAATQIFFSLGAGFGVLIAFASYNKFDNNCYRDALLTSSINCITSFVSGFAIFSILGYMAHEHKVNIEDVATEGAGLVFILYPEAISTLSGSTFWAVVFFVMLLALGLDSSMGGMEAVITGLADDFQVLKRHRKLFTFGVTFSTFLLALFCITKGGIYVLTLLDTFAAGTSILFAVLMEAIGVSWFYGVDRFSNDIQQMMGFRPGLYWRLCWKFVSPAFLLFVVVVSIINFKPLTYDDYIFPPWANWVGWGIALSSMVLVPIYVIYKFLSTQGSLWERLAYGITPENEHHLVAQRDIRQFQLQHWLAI
Outline: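 Radioligand binding to human NET in cell-free CHO-derived protein preparations, read by filter-based scintillation counting 1 hour after dosing. Loss of signal versus DMSO baseline indicated displacement; primary screening in duplicate at 25 uM, actives then titrated.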

[18] = target: D(1A) dopamine receptor (Homo sapiens) (UniProt P21728); experiment: NVS_GPCR_hDRD1: NovaScreen (NVS) G Protein-Coupled Receptor Assay for human Dopamine Receptor D1 (DRD1) (AID 2283269)
Chain of D(1A) dopamine receptor (Homo sapiens) (P21728 whole entry, looked up): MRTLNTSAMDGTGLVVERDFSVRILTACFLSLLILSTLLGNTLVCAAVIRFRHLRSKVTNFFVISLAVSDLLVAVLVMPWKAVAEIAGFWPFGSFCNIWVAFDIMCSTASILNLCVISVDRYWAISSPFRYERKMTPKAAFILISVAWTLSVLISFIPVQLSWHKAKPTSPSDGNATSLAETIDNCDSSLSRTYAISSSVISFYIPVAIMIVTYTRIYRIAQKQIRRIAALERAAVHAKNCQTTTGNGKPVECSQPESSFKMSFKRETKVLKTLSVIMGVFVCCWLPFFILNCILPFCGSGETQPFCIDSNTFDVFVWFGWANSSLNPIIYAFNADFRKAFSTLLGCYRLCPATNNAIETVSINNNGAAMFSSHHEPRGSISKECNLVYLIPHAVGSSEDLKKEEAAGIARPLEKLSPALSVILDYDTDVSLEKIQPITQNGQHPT
Outline: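 Radioligand displacement binding on membranes/protein extracted from HEK293 expressing human D1, cell-free; read 1 h after dosing by filter-based scintillation counting. Primary screen in duplicate at 25 uM, actives followed up in concentration series; signal loss versus DMSO baseline.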

[19] = target: Estrogen receptor (Homo sapiens) (UniProt P03372); experiment: OT_ER_ERaERa_1440: Odyssey Thera (OT) 24-hour HEK293T Protein-Complementation Assay for Estrogen Receptor-alpha/-alpha Homodimer (AID 2283349);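 also: hits raise fluorescence above DMSO for agonists and antagonists alike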
Chain of Estrogen receptor (Homo sapiens) (P03372 whole entry, looked up, the tested form may be a part): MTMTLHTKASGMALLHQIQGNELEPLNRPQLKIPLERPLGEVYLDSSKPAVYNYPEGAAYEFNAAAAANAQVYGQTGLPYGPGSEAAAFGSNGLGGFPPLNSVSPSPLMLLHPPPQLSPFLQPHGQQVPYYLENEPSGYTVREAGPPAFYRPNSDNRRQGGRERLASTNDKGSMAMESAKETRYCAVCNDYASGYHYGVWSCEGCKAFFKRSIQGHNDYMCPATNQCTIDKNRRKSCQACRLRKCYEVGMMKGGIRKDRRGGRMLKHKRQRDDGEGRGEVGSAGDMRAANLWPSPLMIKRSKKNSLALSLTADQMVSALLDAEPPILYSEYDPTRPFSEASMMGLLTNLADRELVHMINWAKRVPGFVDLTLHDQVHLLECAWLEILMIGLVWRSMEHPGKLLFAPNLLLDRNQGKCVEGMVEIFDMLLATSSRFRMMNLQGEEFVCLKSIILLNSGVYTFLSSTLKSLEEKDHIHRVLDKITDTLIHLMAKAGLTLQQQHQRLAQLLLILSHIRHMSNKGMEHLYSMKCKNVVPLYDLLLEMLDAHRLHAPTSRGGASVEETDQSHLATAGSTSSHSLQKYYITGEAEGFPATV
Outline: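 Readout is the rise in mean fluorescence from reporter fragment complementation when ERα LBD (aa 310-547) units dimerize in HEK293T cells. Measured 24 h after dosing and analysed as increase over DMSO control.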

[20] = target: Estrogen receptor (Homo sapiens) (UniProt P03372); experiment: OT_ER_ERaERa_0480: Odyssey Thera (OT) 8-hour HEK293T Protein-Complementation Assay for Estrogen Receptor-alpha/-alpha Homodimer (AID 2283351);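 also: rise in fluorescence from reassembled reporter fragments on ERα LBD homodimer in nucleus or whole cell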
Outline: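 HEK293T, stable ERα LBD (aa 310-547) PCA homodimer; 8 h compound exposure; fluorescence intensity, laser scanning cytometer; positive fitting direction, DMSO baseline.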

SMILES: Cc1ccc(OP(=O)(Oc2ccc(C)cc2)Oc2ccc(C)cc2)cc1 (tested in a mixture with another compound)
- outcome [1]: inactive
- outcome [2]: inactive
- outcome [3]: inactive
- outcome [4]: inactive
- outcome [5]: inactive
- outcome [6]: inactive
- outcome [7]: inactive
- outcome [8]: inactive
- outcome [9]: inactive
- AC50 [10]: 1.03 µM (active)

SMILES: Oc1cc(Cl)ccc1Cl
- AC50 [11]: 1.17 µM (active)

SMILES: Nc1ccc(-c2ccc(N)c(N)c2)cc1N
- AC50 [12]: 5.41 µM (active)

SMILES: O=S(=O)(c1ccccc1)c1ccccc1
- AC50 [13]: 19.9 µM (active)

SMILES: CCOP(=O)(OCC)Oc1ccc([N+](=O)[O-])cc1
- AC50 [11]: 5.87 µM (active)

SMILES: CC1OC(C)OC(C)O1 (stereo not given)
- outcome [12]: inactive

SMILES: C[C@]12CC[C@H]3[C@@H](CC[C@@]45O[C@@H]4C(O)=C(C#N)C[C@]35C)[C@@H]1CC[C@@H]2O
- outcome [14]: inactive
- outcome [15]: inactive

SMILES: CC(C)(C)C(O)C(Oc1ccc(-c2ccccc2)cc1)n1cncn1 (stereo not given)
- outcome [16]: inactive
- AC50 [13]: 18 µM (active)
- AC50 [17]: 25 µM (active)

SMILES: CC(=O)/C=C/c1ccccc1
- AC50 [17]: 19.9 µM (active)

SMILES: C[C@]12CCC(=O)C(O)=C1CC[C@@H]1[C@@H]2CC[C@]2(C)C(=O)CC[C@@H]12
- AC50 [14]: 11.3 µM (active)
- outcome [15]: inactive

SMILES: CC(C)C(=O)Cl
- outcome [18]: inactive

SMILES: CNC(=N[N+](=O)[O-])NCC1CCOC1 (stereo not given)
- outcome [1]: inactive
- outcome [2]: inactive
- outcome [3]: inactive
- outcome [4]: inactive
- outcome [5]: inactive
- outcome [6]: inactive
- outcome [7]: inactive
- outcome [8]: inactive
- outcome [9]: inactive

SMILES: O=CNC(N1CCN(C(NC=O)C(Cl)(Cl)Cl)CC1)C(Cl)(Cl)Cl (stereo not given)
- outcome [19]: inactive
- outcome [20]: inactive

SMILES: c1ccc(P(c2ccccc2)c2ccccc2)cc1
- outcome [19]: inactive
- AC50 [20]: 60.6 µM (active)
- AC50 [10]: 41.7 µM (active)

SMILES: CCCCCCCCCCCC#N
- outcome [16]: inactive

SMILES: CC1(C)[C@H](C(=O)O[C@H](C#N)c2cccc(Oc3ccccc3)c2)[C@@H]1C=C(Br)Br
- AC50 [17]: 32.8 µM (active)
- AC50 [1]: 0.67 µM (active)
- outcome [2]: inactive
- outcome [3]: inactive
- outcome [4]: inactive
- AC50 [5]: 3.53 µM (active)
- outcome [6]: inactive
- AC50 [7]: 0.461 µM (active)
- outcome [8]: inactive
- outcome [9]: inactive

SMILES: CNC(=O)Oc1cc(C)c(SC)c(C)c1
- outcome [18]: inactive
- AC50 [13]: 25 µM (active)

SMILES: CCCCOP(=O)(O)OCCCC
- outcome [16]: inactive

SMILES: CC(C)(c1cc(Cl)c(O)c(Cl)c1)c1cc(Cl)c(O)c(Cl)c1
- AC50 [15]: 17.2 µM (active)
- AC50 [10]: 8.77 µM (active)
- AC50 [11]: 0.0355 µM (active)

SMILES: CCOC(=O)COc1ccc(Cl)cc1Cl
- AC50 [10]: 24.6 µM (active)
- AC50 [11]: 19.4 µM (active)

SMILES: O=[N+]([O-])c1ccc(Cl)cc1
- outcome [17]: inactive

SMILES: N#Cc1cc(I)c(O)c(I)c1
- outcome [14]: inactive
- AC50 [15]: 29.9 µM (active)

SMILES: c1ccc2c(c1)CCCC2
- outcome [19]: inactive
- outcome [20]: inactive

SMILES: Cc1cc(C)c(C2=C(OC(=O)CC(C)(C)C)C3(CCCC3)OC2=O)c(C)c1
- outcome [19]: inactive
- outcome [20]: inactive

SMILES: O=C1C=CC(=O)C=C1
- AC50 [12]: 28.9 µM (active)
- AC50 [18]: 12.8 µM (active)

SMILES: CC(=O)c1cc2c(cc1C)C(C)(C)C(C)CC2(C)C (stereo not given)
- AC50 [14]: 5.67 µM (active)

SMILES: O=C1C(Cl)=C(Cl)C(=O)C(Cl)=C1Cl
- AC50 [12]: 0.148 µM (active)
- AC50 [18]: 4.01 µM (active)

SMILES: CC(C)CCCCCCCOP(=O)(Oc1ccccc1)Oc1ccccc1
- AC50 [13]: 12.2 µM (active)
- outcome [1]: inactive
- outcome [2]: inactive
- outcome [3]: inactive
- outcome [4]: inactive
- outcome [5]: inactive
- outcome [6]: inactive
- outcome [7]: inactive
- outcome [8]: inactive
- outcome [9]: inactive

SMILES: CCCCNP(N)(N)=S
- outcome [16]: inactive
